Source: PubChem BioAssay (NCI)
About 79,000 compounds went through this panel and 15% of them were active in at least one assay; those are over-represented in the sample as a whole. The source made the active and inactive calls. Cut-off read from the data, not from the text of the source: active = growth inhibition above about 70%; inactive = the rest. Where a SMILES comes first, the peptide text is derived from it. Bridges are numbered along the chain shown (N, C = ends). [ ]: non-standard residue; d: D form. The star is where a group is joined. ξ: configuration not given here. ξNMePhe(4-NMe2) = CNC(Cc1ccc(N(C)C)cc1)C(=O)O; Picolinoyl(3-OH) = O=C(c1ncccc1O)*; ξPip(4-oxo) = O=C1CCNC(C(=O)O)C1; Phg = N[CH](C(=O)O)c1ccccc1; Abu = CC[CH](N)C(=O)O

Assay: NCI Yeast Anticancer Drug Screen. Data for the mec2-1 strain (AID 157)
Conditions: S. cerevisiae mec2-1 strain, at 50.0 µM, hits give high values
Description: Growth inhibition of yeast strains with defined genetic alterations is measured as a screen for potential anti-cancer activity. Selected strains with alterations in DNA damage repair or cell cycle control were exposed to compounds and growth inhibition was measured relative to vehicle treated controls. The strain used in this assay is mec2-1

Row | Compound | growth inhibition
1 | COCCCC/C(=N\OCCN)c1ccc(C(F)(F)F)cc1 | 4.6% (inactive)
2 | C[C@@H](c1ccccc1)[C@@H](C(=O)O)c1ccccc1 | 5.4% (inactive)
3 | CC[N+](C)(CC)CCO | -3.8% (inactive)
4 | O=C(NC1CCCCC1)OCc1c(COC(=O)NC2CCCCC2)c(-c2ccc(Cl)c(Cl)c2)n2c1CCC2 | 7.1% (inactive)
5 | CCN(CC)c1ccc2nc3ccc(=[N+](CC)CC)cc-3oc2c1 | -192% (inactive)
6 | NC(C(=O)O)c1ccc([N+](=O)[O-])cc1 (stereo not given) | -14.1% (inactive)
7 | COc1ccc(C(=O)C(Br)C(Br)C(=O)O)cc1 (stereo not given) | 24.4% (inactive)
8 | CC(=O)OCCO | 3.5% (inactive)
9 | O=C1Cc2ccccc2C(=O)O1 | -16.5% (inactive)
10 | CCC(=O)Oc1ccc(OC)cc1 | -13.4% (inactive)
11 | CC(=O)c1ccc2c(ccc3ccccc32)c1 | -16.3% (inactive)
12 | CCOC(=O)Nc1nn[nH]n1 | 1.35% (inactive)
13 | COC(=O)c1cccc(Br)c1 | 1.5% (inactive)
14 | COc1ccc(/C=C/c2cccc[n+]2C)cc1 | 1.3% (inactive)
15 | CC(=O)c1ccc(C(C)(C)C)cc1 | -5.2% (inactive)
16 | NCCC(=O)c1ccc(Cl)cc1 | -10.4% (inactive)
17 | O=C(Nc1cc(-c2ccccc2)[nH]n1)c1ccc(Cl)cc1 | -21.1% (inactive)
18 | CCC1NC(=O)C(NC(=O)c2ncccc2O)C(C)OC(=O)C(c2ccccc2)NC(=O)C2CC(=O)CCN2C(=O)C(Cc2ccc(N(C)C)cc2)N(C)C(=O)C2CCCN2C1=O (stereo not given) (tested in a mixture with another compound) ({Picolinoyl(3-OH)}-T[Abu]P[ξNMePhe(4-NMe2)][ξPip(4-oxo)][Phg]; ester 1-C; configuration not given here) | -5.15% (inactive)
19 | N#Cc1c(N)sc(=S)c2c1CCCC2 | 9.85% (inactive)
20 | C=C1CC/C=C(\C)C(=O)C[C@@H]2[C@@H]1CC2(C)C | 11.8% (inactive)

Row | Compound | growth inhibition
21 | COc1ccc(NC(=O)CCl)cc1 | 12.8% (inactive)
22 | Nc1ncnc2[nH]ncc12 | 25.5% (inactive)
23 | c1ccc2c(c1)Sc1ccccc1S2 | 6.8% (inactive)
24 | Cc1cc(N)c(S(=O)(=O)O)c(N)c1 | 5.65% (inactive)
25 | Nc1nc(N)c(N=Nc2ccc(C(=O)O)cc2)c(N)n1 | 7.35% (inactive)
26 | O=C(Cc1nc2ccc([N+](=O)[O-])cc2nc1CC(=O)c1ccccc1)c1ccccc1 | 9.35% (inactive)
27 | O=C(O)CCC(=O)OC(C1CO1)C(OC(=O)CCC(=O)O)C1CO1 (stereo not given) | -16.5% (inactive)
28 | Nc1ccc(N=Nc2ccc(S(=O)(=O)O)cc2)c2ccccc12 | 3.15% (inactive)
29 | O=C(c1ccc(Cl)cc1)c1ccccc1Cl | -8.3% (inactive)
30 | COC(=O)c1cccnc1 | -3.85% (inactive)
31 | CNc1nc(NC)c2cn[nH]c2n1 | 2.3% (inactive)
32 | COc1cc(/C=C/C(=O)c2ccccc2)cc(OC)c1OC | -5.8% (inactive)
33 | c1c(-c2cc(C3CC3)[nH]n2)n[nH]c1C1CC1 | -0.25% (inactive)
34 | CC(=O)NC(N)=S | 3.75% (inactive)
35 | CC1(O)CCCCC1O (stereo not given) | -37.6% (inactive)
36 | CC(=O)c1sc2c(c1OC(=O)c1ccc(Cl)cc1Cl)c(=O)n(-c1ccccc1)c(=S)n2-c1ccccc1 | -23.3% (inactive)
37 | CCOC(=O)CNN | 9.3% (inactive)
38 | CCOC(=O)/C(=C/c1ccc(OC)cc1)N(CC)CC | -22.7% (inactive)
39 | COC(=O)Nc1cccc(Cl)c1OC | -21.4% (inactive)
40 | COc1cccc(COC(=O)Nc2ccccc2)c1OC | 21.4% (inactive)
